Source: the supplement of paper PMC4466140

B1: unnamed (peptide)
chain: SSSSTPPTLPPRRIE

Target: CaNbp2
Experiment: SPOT peptide array binding signal intensity (averaged, normalized) (arbitrary units (background-subtracted, floor 0; scale differs between SH3 domains)); higher = stronger binding of the SH3 domain to the peptide
Outline: (§1)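 Binding signal is given in arbitrary units that differ between domains and is the normalized, background-subtracted spot intensity averaged across replicates. Each GST-SH3 fusion from one of four yeast species was made in E. coli BL21(DE3), purified on glutathione Sepharose and incubated at 10 μg/ml overnight at 4°C on cellulose-bound synthetic 15-mer peptides in which cysteines were replaced by serines. Detection used anti-GST antibody, an HRP anti-mouse secondary and luminol, followed by imaging and Genespotter quantification.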

| Binder | SPOT peptide array binding signal intensity |
| --- | --- |
| B1 | 76.5 |

Target: CaRvs167
Experiment: as above
Outline: as §1

| Binder | SPOT peptide array binding signal intensity |
| --- | --- |
| B1 | 2810 |

Target: CaRvs167-3
Experiment: as above
Outline: as §1

| Binder | SPOT peptide array binding signal intensity |
| --- | --- |
| B1 | 0.25 |

Target: CaSho1
Experiment: as above
Outline: as §1

| Binder | SPOT peptide array binding signal intensity |
| --- | --- |
| B1 | ≤ 0 |

Target: CaSla1-D1-D2
Experiment: as above
Outline: as §1

| Binder | SPOT peptide array binding signal intensity |
| --- | --- |
| B1 | 138 |

Target: CaSla1-D3
Experiment: as above
Outline: as §1

| Binder | SPOT peptide array binding signal intensity |
| --- | --- |
| B1 | ≤ 0 |

Target: ScAbp1
Experiment: as above
Outline: as §1

| Binder | SPOT peptide array binding signal intensity |
| --- | --- |
| B1 | ≤ 0 |

Target: ScBbc1
Experiment: as above
Outline: as §1

| Binder | SPOT peptide array binding signal intensity |
| --- | --- |
| B1 | 61.5 |

Target: ScBem1-D1
Experiment: as above
Outline: as §1

| Binder | SPOT peptide array binding signal intensity |
| --- | --- |
| B1 | 8 |

Target: ScBzz1-D1
Experiment: as above
Outline: as §1

| Binder | SPOT peptide array binding signal intensity |
| --- | --- |
| B1 | 3 |

Target: ScBzz1-D2
Experiment: as above
Outline: as §1

| Binder | SPOT peptide array binding signal intensity |
| --- | --- |
| B1 | 2 |

Target: ScCyk3
Experiment: as above
Outline: as §1

| Binder | SPOT peptide array binding signal intensity |
| --- | --- |
| B1 | 2 |

Target: ScFus1
Experiment: as above
Outline: as §1

| Binder | SPOT peptide array binding signal intensity |
| --- | --- |
| B1 | ≤ 0 |

Target: ScHof1
Experiment: as above
Outline: as §1

| Binder | SPOT peptide array binding signal intensity |
| --- | --- |
| B1 | 122 |

Target: ScHse1
Experiment: as above
Outline: as §1

| Binder | SPOT peptide array binding signal intensity |
| --- | --- |
| B1 | ≤ 0 |

Target: ScLsb1
Experiment: as above
Outline: as §1

| Binder | SPOT peptide array binding signal intensity |
| --- | --- |
| B1 | 2090 |

Target: ScLsb2
Experiment: as above
Outline: as §1

| Binder | SPOT peptide array binding signal intensity |
| --- | --- |
| B1 | 1570 |

Target: ScLsb3
Experiment: as above
Outline: as §1

| Binder | SPOT peptide array binding signal intensity |
| --- | --- |
| B1 | 11000 |

Target: ScLsb4
Experiment: as above
Outline: as §1

| Binder | SPOT peptide array binding signal intensity |
| --- | --- |
| B1 | 4800 |

Target: ScMyo3
Experiment: as above
Outline: as §1

| Binder | SPOT peptide array binding signal intensity |
| --- | --- |
| B1 | 111 |

Target: ScMyo5
Experiment: as above
Outline: as §1

| Binder | SPOT peptide array binding signal intensity |
| --- | --- |
| B1 | 17.5 |

Target: ScNbp2
Experiment: as above
Outline: as §1

| Binder | SPOT peptide array binding signal intensity |
| --- | --- |
| B1 | ≤ 0 |

Target: ScPex13
Experiment: as above
Outline: as §1

| Binder | SPOT peptide array binding signal intensity |
| --- | --- |
| B1 | 2100 |

Target: ScRvs167
Experiment: as above
Outline: as §1

| Binder | SPOT peptide array binding signal intensity |
| --- | --- |
| B1 | 3870 |

Target: ScSho1
Experiment: as above
Outline: as §1

| Binder | SPOT peptide array binding signal intensity |
| --- | --- |
| B1 | 56.5 |

Target: ScSla1-D1-D2
Experiment: as above
Outline: as §1

| Binder | SPOT peptide array binding signal intensity |
| --- | --- |
| B1 | 6 |

Target: ScSla1-D3
Experiment: as above
Outline: as §1

| Binder | SPOT peptide array binding signal intensity |
| --- | --- |
| B1 | 1.75 |

Target: SpAbp1-D1
Experiment: as above
Outline: as §1

| Binder | SPOT peptide array binding signal intensity |
| --- | --- |
| B1 | ≤ 0 |

Target: SpBbc1
Experiment: as above
Outline: as §1

| Binder | SPOT peptide array binding signal intensity |
| --- | --- |
| B1 | 0.5 |

Target: SpBzz1-D1
Experiment: as above
Outline: as §1

| Binder | SPOT peptide array binding signal intensity |
| --- | --- |
| B1 | 219 |

Target: SpBzz1-D2
Experiment: as above
Outline: as §1

| Binder | SPOT peptide array binding signal intensity |
| --- | --- |
| B1 | ≤ 0 |

Target: SpCyk3
Experiment: as above
Outline: as §1

| Binder | SPOT peptide array binding signal intensity |
| --- | --- |
| B1 | 4 |

Target: SpHof1
Experiment: as above
Outline: as §1

| Binder | SPOT peptide array binding signal intensity |
| --- | --- |
| B1 | 4.5 |

Target: SpHof1-2
Experiment: as above
Outline: as §1

| Binder | SPOT peptide array binding signal intensity |
| --- | --- |
| B1 | 12.2 |

Target: SpHof1-3
Experiment: as above
Outline: as §1

| Binder | SPOT peptide array binding signal intensity |
| --- | --- |
| B1 | 10 |

Target: SpHse1
Experiment: as above
Outline: as §1

| Binder | SPOT peptide array binding signal intensity |
| --- | --- |
| B1 | 16 |

Target: SpLsb1
Experiment: as above
Outline: as §1

| Binder | SPOT peptide array binding signal intensity |
| --- | --- |
| B1 | 3060 |

Target: SpLsb4
Experiment: as above
Outline: as §1

| Binder | SPOT peptide array binding signal intensity |
| --- | --- |
| B1 | 6340 |

Target: SpMyo1
Experiment: as above
Outline: as §1

| Binder | SPOT peptide array binding signal intensity |
| --- | --- |
| B1 | 594 |

Target: SpNbp2
Experiment: as above
Outline: as §1

| Binder | SPOT peptide array binding signal intensity |
| --- | --- |
| B1 | ≤ 0 |

Target: SpPex13
Experiment: as above
Outline: as §1

| Binder | SPOT peptide array binding signal intensity |
| --- | --- |
| B1 | 4 |

Target: SpRvs167
Experiment: as above
Outline: as §1

| Binder | SPOT peptide array binding signal intensity |
| --- | --- |
| B1 | 3420 |

Target: SpSla1-D1-D2
Experiment: as above
Outline: as §1

| Binder | SPOT peptide array binding signal intensity |
| --- | --- |
| B1 | ≤ 0 |

Target: SpSla1-D3
Experiment: as above
Outline: as §1

| Binder | SPOT peptide array binding signal intensity |
| --- | --- |
| B1 | ≤ 0 |
